The list is not random: actives were taken first. Their share in the collection is about 1.9%.
PLCb3 inh = inhibitors of human phospholipase C beta3 | inhibition, % at 12.2 µM | hit rate 0.18% among 370,000 | Purified PLC-beta3, fluorogenic substrate, fluorescence | Q01970; in the data active = inhibition above about 11%;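 note: 0% = median of compound wells on plate and 100% = full blocker control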
Target sequence (Q01970 whole entry, looked up): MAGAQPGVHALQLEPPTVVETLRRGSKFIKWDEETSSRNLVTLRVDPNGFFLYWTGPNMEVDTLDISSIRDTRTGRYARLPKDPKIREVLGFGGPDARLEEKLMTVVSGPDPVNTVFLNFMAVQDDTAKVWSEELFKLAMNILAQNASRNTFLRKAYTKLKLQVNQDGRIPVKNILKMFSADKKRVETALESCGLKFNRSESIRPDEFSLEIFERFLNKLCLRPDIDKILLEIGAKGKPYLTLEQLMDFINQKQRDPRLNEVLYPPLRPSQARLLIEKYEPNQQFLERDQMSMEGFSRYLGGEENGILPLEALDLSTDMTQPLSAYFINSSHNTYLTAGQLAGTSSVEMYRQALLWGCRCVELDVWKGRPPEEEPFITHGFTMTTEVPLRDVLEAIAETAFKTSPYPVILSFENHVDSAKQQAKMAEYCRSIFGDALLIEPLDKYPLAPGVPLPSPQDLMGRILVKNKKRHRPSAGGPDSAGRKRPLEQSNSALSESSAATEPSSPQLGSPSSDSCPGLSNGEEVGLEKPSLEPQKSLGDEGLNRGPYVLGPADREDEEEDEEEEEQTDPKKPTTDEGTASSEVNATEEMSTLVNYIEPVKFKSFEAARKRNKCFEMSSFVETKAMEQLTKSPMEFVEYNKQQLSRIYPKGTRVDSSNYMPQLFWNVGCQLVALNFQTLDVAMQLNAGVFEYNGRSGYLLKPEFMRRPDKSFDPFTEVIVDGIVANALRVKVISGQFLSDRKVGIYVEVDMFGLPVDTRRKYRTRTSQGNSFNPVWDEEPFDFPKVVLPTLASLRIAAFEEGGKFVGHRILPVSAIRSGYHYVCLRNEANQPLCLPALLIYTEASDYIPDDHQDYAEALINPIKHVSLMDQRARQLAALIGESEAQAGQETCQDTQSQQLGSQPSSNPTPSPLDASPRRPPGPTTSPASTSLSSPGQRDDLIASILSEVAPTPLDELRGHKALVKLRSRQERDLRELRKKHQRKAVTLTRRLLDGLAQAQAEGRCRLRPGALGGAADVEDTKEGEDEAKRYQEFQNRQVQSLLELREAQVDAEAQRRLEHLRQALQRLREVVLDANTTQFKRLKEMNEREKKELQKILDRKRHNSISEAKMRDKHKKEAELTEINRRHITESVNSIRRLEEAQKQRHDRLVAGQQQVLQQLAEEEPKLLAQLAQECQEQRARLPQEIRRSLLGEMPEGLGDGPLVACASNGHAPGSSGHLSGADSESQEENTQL
bovine MsrA act = activators of bovine methionine sulfoxide reductase A | purified bovine MsrA, absorbance read-out | activation, % at 10.6 µM | hit rate 0.3% among 360,000; in the data active = activation above about 7.5%;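 note: 0% = vehicle and 100% = reference activator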
PLCg1 inh = inhibitors of human phospholipase C gamma1. hit rate 0.84% among 370,000. inhibition, % at 12.2 µM. purified PLC-gamma1, fluorogenic substrate, fluorescence. P19174; in the data active = inhibition above about 9.5%
MsrA inhibitor = inhibits bovine methionine sulfoxide reductase A. purified bovine MsrA, absorbance read-out. inhibition, % at 15.5 µM. hit rate 0.75% among 360,000. AID 651718;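 note: 0% = vehicle wells with enzyme and 100% = reference inhibitor wells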
MsrA conf = bovine MsrA inhibition, confirmed. inhibition, % at 15.5 µM. shares compounds with MsrA inhibitor. AID 651822. purified bovine MsrA, absorbance read-out. hit rate 41% among 2,300;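 note: coupled to thioredoxin reductase with NADPH and selenocystamine and DMSO as substrate; 0% = vehicle only and 100% = full effect of reference inhibitor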
* hit, by the source's call. Cut-off read from the data, not from the text of the source, unless noted: active = inhibition above about 4.5%; inactive = the rest.

Results for CCOc1ccc(-n2nnnc2SCC(=O)Nc2ccc(NC(C)=O)cc2)cc1 ?
PLCb3 inh: -1.3; bovine MsrA act: -1.0; PLCg1 inh: -0.4; MsrA inhibitor: -1.2

Results for O=c1cc(N2CCN(c3cccc(C(F)(F)F)c3)CC2)[nH]c(=O)n1-c1ccccc1 ?
PLCb3 inh: 4.8; PLCg1 inh: 6.0

How did COc1ccc(NC(=O)COC(=O)C2CCCCC2)c([N+](=O)[O-])c1 do in these assays?
PLCb3 inh: 1.4; bovine MsrA act: -3.0; PLCg1 inh: 0.2; MsrA inhibitor: 11.8*; MsrA conf: 8.1*

Results for COc1cccc2cc(C(=O)C3=C(O)C(=O)N(CCN(C)C)C3c3ccc(F)cc3)oc12 (stereo unspecified) ?
PLCb3 inh: -10.6; bovine MsrA act: -2.6; PLCg1 inh: -3.8; MsrA inhibitor: 2.1

How did O=C(CSc1ccc2nnc(CCNC(=O)c3ccccc3)n2n1)NCc1ccco1 do in these assays?
PLCb3 inh: -3.4; bovine MsrA act: -2.7; PLCg1 inh: -1.2; MsrA inhibitor: -1.7

What do the screens show for `O=C(O)COc1ccccc1/C=N/NC(=O)c1cc(-c2ccc(Cl)cc2)nc2ccccc12`?
PLCb3 inh: -47.7; bovine MsrA act: -5.8; PLCg1 inh: -25.9; MsrA inhibitor: 5.0*; MsrA conf: 4.1

How did Cc1ccc(NC(=O)CN2C(=O)N/C(=C/c3ccccc3OCc3cccc(C(=O)O)c3)C2=O)cc1 do in these assays?
PLCb3 inh: -19.6; bovine MsrA act: -4.2; PLCg1 inh: 0.5; MsrA inhibitor: 4.7*; MsrA conf: 2.7

What do the screens show for `O=C1C(=O)N(O)C2CCCCC2N1O` (stereo unspecified)?
PLCb3 inh: 0.9; bovine MsrA act: -3.0; PLCg1 inh: 1.6; MsrA inhibitor: 1.3

How did O=c1oc2ccc([N+](=O)[O-])cc2c(N2CCOCC2)c1[N+](=O)[O-] do in these assays?
PLCb3 inh: 0.4; PLCg1 inh: 0.9; MsrA inhibitor: 5.1*; MsrA conf: 0.8

How did CCCCN1CCS(=O)(=O)N(Cc2ccc(Cl)cc2)C(C(=O)OC)C1 (stereo unspecified) do in these assays?
PLCb3 inh: 1.9; PLCg1 inh: -1.8

What do the screens show for `Cc1nc(/C=[N+](\[O-])C(C)(C)/C=N/O)n(O)c1C`?
PLCb3 inh: 2.4; bovine MsrA act: -5.8; PLCg1 inh: 2.0; MsrA inhibitor: 6.7*; MsrA conf: 4.6*

What do the screens show for `C=CCN(CC=C)C(=S)NC(=O)/C=C/c1ccc(C)cc1`?
PLCb3 inh: 5.5; bovine MsrA act: -1.0; PLCg1 inh: -1.5; MsrA inhibitor: -1.7

Results for O=C(CC1S/C(=N/N=C/c2ccco2)NC1=O)Nc1ccccc1 (stereo unspecified) ?
PLCb3 inh: 3.6; bovine MsrA act: -3.1; PLCg1 inh: 3.5; MsrA inhibitor: 5.3*; MsrA conf: 5.3*

What do the screens show for `Fc1ccc(-c2n[nH]c(=S)n2/N=C/c2c[nH]c3ccccc23)cc1`?
PLCb3 inh: -3.0; bovine MsrA act: 0.9; PLCg1 inh: 1.2; MsrA inhibitor: 5.3*; MsrA conf: 1.4

Results for Cn1c(NC(=O)/C=C\c2ccccc2)cc(=O)n(C)c1=O ?
PLCb3 inh: 1.5; bovine MsrA act: -4.1; PLCg1 inh: 3.1; MsrA inhibitor: 5.3*; MsrA conf: 4.2

How did C[C@H](O)[C@@H]1CN2CCc3ccc(-c4ccc5c(c4)OCO5)cc3[C@@H]2C[C@@H]1N(C)C(=O)c1ccco1 do in these assays?
PLCb3 inh: -0.4; PLCg1 inh: -1.2; MsrA inhibitor: -0.7

How did CCc1nnc(NC(=O)/C=C/c2ccco2)s1 do in these assays?
PLCb3 inh: -8.9; bovine MsrA act: -7.8; PLCg1 inh: -12.7; MsrA inhibitor: 6.8*; MsrA conf: 6.2*

Results for COc1ccccc1/C=C\C=N\NC(=O)CCn1nnc2ccccc21 ?
PLCb3 inh: -1.2; bovine MsrA act: -10.8; PLCg1 inh: 3.2; MsrA inhibitor: 5.0*; MsrA conf: 3.7

Results for O=C(N/N=C/c1sc(=O)n(-c2ccccc2)c1Cl)c1ccncc1 ?
PLCb3 inh: -28.3; bovine MsrA act: -1.4; PLCg1 inh: -17.2; MsrA inhibitor: 7.5*; MsrA conf: 4.8*

Results for CN(C)c1ccc(C(c2ccc(N(C)C)cc2)C(O)c2ccccc2)cc1 (stereo unspecified) ?
PLCb3 inh: 1.9; bovine MsrA act: -2.5; PLCg1 inh: -3.8; MsrA inhibitor: -0.2

What do the screens show for `CCN(CC)S(=O)(=O)c1ccc(N2CCOCC2)c(NS(=O)(=O)c2ccc(Cl)s2)c1`?
PLCb3 inh: -0.8; bovine MsrA act: -1.9; PLCg1 inh: 0.2; MsrA inhibitor: 0.5

Results for O=C(CCc1ccccc1)N[C@H]1[C@H](OC(=O)c2cnccn2)CCC[C@@]12C(=O)N(Cc1ccccc1)c1ccccc12 ?
PLCb3 inh: 3.0; PLCg1 inh: 2.0

How did O=C(N=Nc1c(O)[nH]c2ccccc12)c1ccc(CN2CCOCC2)cc1 do in these assays?
PLCb3 inh: -0.6; bovine MsrA act: 1.8; PLCg1 inh: 1.3; MsrA inhibitor: 6.1*; MsrA conf: 2.8

What do the screens show for `O=c1/c(=C/c2ccco2)sc2n1CN(c1cccc(Br)c1)CN=2`?
PLCb3 inh: -20.7; bovine MsrA act: 7.4; PLCg1 inh: -18.9; MsrA inhibitor: 5.2*; MsrA conf: 2.3

What do the screens show for `NC(=O)NC(=O)CC1S/C(=N/N=C/c2ccccc2)NC1=O` (stereo unspecified)?
PLCb3 inh: -5.5; bovine MsrA act: -14.9; PLCg1 inh: 4.7; MsrA inhibitor: 5.3*; MsrA conf: 4.2

Results for C[C@H](CO)N1C[C@H](C)[C@@H](CN(C)C(=O)Nc2ccccc2)OCc2cn(nn2)CCCC1=O ?
PLCb3 inh: 0.4; PLCg1 inh: 1.0; MsrA inhibitor: -1.2

What do the screens show for `CCc1ccc2[nH]c(=O)c(C(c3nnnn3CC3CCCO3)N3CCCc4ccccc43)cc2c1` (stereo unspecified)?
PLCb3 inh: -12.7; bovine MsrA act: -1.5; PLCg1 inh: -10.1; MsrA inhibitor: 1.0

What do the screens show for `COc1ccc(CCNC(=O)C2CCN(S(=O)(=O)c3cnc[nH]3)CC2)cc1OC`?
PLCb3 inh: -0.8; bovine MsrA act: -4.2; PLCg1 inh: -2.4; MsrA inhibitor: 1.0

What do the screens show for `COc1cc2c(cc1OC)[C@](C)(c1ccccc1)C[C@@H]2NCC=C(C)C`?
PLCb3 inh: 1.5; PLCg1 inh: 2.4; MsrA inhibitor: -0.7

How did COC(=O)C1CN(CC(C)C)CCS(=O)(=O)N1Cc1ccc(OC)cc1 (stereo unspecified) do in these assays?
PLCb3 inh: 1.7; PLCg1 inh: 3.5

What do the screens show for `Cc1ccc(NC2=C/C(=N/S(=O)(=O)c3cccs3)c3ccccc3C2=O)cc1`?
PLCb3 inh: 1.5; bovine MsrA act: 3.5; PLCg1 inh: 5.8; MsrA inhibitor: 14.3*; MsrA conf: 23.9*

Results for O=C(CN1C(=O)S/C(=C\c2cccs2)C1=O)Nc1ccc(O)c(C(=O)O)c1 ?
PLCb3 inh: -10.7; bovine MsrA act: -4.2; PLCg1 inh: 0.5; MsrA inhibitor: 5.3*; MsrA conf: 5.8*

How did CCN(CC)C(=O)CC[C@@H]1CC[C@]2(CCCN(Cc3ccccn3)C2)O1 do in these assays?
PLCb3 inh: 1.9; PLCg1 inh: 1.4
